# In the supplement of paper PMC8728848:
# This excerpt belongs to a sample that is enriched for the strongest signals.
# B1: Epa12 (Candida glabrata) (protein)
# chain: MGSSHHHHHHSSGLVPRGSHMLEPDNSLQIFDSFLSNPSKYPLGCSPKITNPKKGLSMELYSYPYRKKGSHPCWDPAYLDPNFPRVGYKKNKLIARVDGVSGDINFNFHPKRQCTPIADYLPPNFNYNEPITTTNFTMLLYGYFKPKVTGLHTFDISADDLLFMNFGAGNAFDCCRRDSTADTFGNYVAWAIWGRRIVRNKLTVRLDKGIYYPLRLFFNNRDYYGQMRLTFKTEHGSERITDFSDYFFSVDDTSEGCPGLITYESECADVKSSTVLETDYITIQAEKE
# What was measured:
# Assay in all cases: glycan array binding signal (z-score within array); higher = stronger binding
# Conditions in all cases: glycan notation: IUPAC condensed, linker removed
# [1] = molecular target: Fuc(a1-2)Gal(b1-4)Fuc(a1-3)]GlcNAc(b1-2)Man(a1-3)[Fuc(a1-2)Gal(b1-4)[Fuc(a1-3)]GlcNAc(b1-2)Man(a1-6)]Man(b1-4)GlcNAc(b1-4)GlcNAc
# Outline: (§1)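 Negative Z-scores can be read as non-binding. The Z-score is calculated within each array and then averaged across arrays of one protein sequence at different concentrations or buffers and across linkers. Arrays, 3228 in all, were curated from the Consortium for Functional Glycomics database and kept only where the protein sequence was available.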
# [2] = molecular target: Fuc(a1-2)[Gal(a1-4)]Gal(b1-4)GlcNAc
# Outline: as §1
# [3] = molecular target: Fuc(a1-2)[GalNAc(a1-3)]Gal(b1-3)GlcNAc(b1-3)GalNAc
# Outline: as §1
# Fuc(a1-4)GlcNAc = molecular target: Fuc(a1-4)GlcNAc
# Outline: as §1
# Gal(a1-3)Gal(b1-3)GlcNAc = molecular target: Gal(a1-3)Gal(b1-3)GlcNAc
# Outline: as §1
# [4] = molecular target: Gal(a1-3)Gal(b1-3)GlcNAc(b1-2)Man
# Outline: as §1
# [5] = molecular target: Gal(a1-3)Gal(b1-3)GlcNAc(b1-6)GalNAc
# Outline: as §1
# [6] = molecular target: Gal(a1-3)Gal(b1-4)GlcNAc(b1-2)Man(a1-3)[Gal(a1-3)Gal(b1-4)GlcNAc(b1-2)Man(a1-6)]Man(b1-4)GlcNAc(b1-4)GlcNAc
# Outline: as §1
# [7] = molecular target: Gal(a1-3)Gal(b1-4)[Fuc(a1-3)]GlcNAc(b1-2)Man(a1-3)[Gal(a1-3)Gal(b1-4)[Fuc(a1-3)]GlcNAc(b1-2)Man(a1-6)]Man(b1-4)GlcNAc(b1-4)GlcNAc
# Outline: as §1
# [8] = molecular target: Gal(a1-3)[Gal(a1-4)]Gal(b1-4)GlcNAc
# Outline: as §1
# Gal(a1-4)Gal(b1-4)Gal = molecular target: Gal(a1-4)Gal(b1-4)Gal
# Outline: as §1
# Gal(a1-4)Gal(b1-4)GlcNAc = molecular target: Gal(a1-4)Gal(b1-4)GlcNAc
# Outline: as §1
# [9] = molecular target: Gal(a1-4)Gal(b1-4)GlcNAc(b1-2)Man(a1-3)[Gal(a1-4)Gal(b1-4)GlcNAc(b1-2)Man(a1-6)]Man(b1-4)GlcNAc(b1-4)GlcNAc
# Outline: as §1
# [10] = molecular target: Gal(a1-4)Gal(b1-4)GlcNAc(b1-3)Gal(b1-4)Glc
# Outline: as §1
# Gal(a1-4)GlcNAc = molecular target: Gal(a1-4)GlcNAc
# Outline: as §1
# Gal(b1-2)Gal = molecular target: Gal(b1-2)Gal
# Outline: as §1
# Gal(b1-3)Gal(b1-4)GlcNAc = molecular target: Gal(b1-3)Gal(b1-4)GlcNAc
# Outline: as §1
# Gal(b1-3)GalNAc = molecular target: Gal(b1-3)GalNAc
# Outline: as §1
# [11] = molecular target: Gal(b1-3)GalNAc(a1-3)[Fuc(a1-2)]Gal(b1-4)GlcNAc
# Outline: as §1
# [12] = molecular target: Gal(b1-3)GlcNAc(a1-3)Gal(b1-4)GlcNAc
# Outline: as §1
# [13] = molecular target: Gal(b1-3)GlcNAc(b1-3)Gal(b1-4)GlcNAc(b1-2)Man(a1-3)[Gal(b1-3)GlcNAc(b1-3)Gal(b1-4)GlcNAc(b1-2)Man(a1-6)]Man(b1-4)GlcNAc(b1-4)GlcNAc
# Outline: as §1
# [14] = molecular target: Gal(b1-3)GlcNAc(b1-6)GalNAc
# Outline: as §1
# [15] = molecular target: Gal(b1-3)[Fuc(a1-4)]GlcNAc(b1-3)Gal(b1-4)[Fuc(a1-3)]GlcNAc
# Outline: as §1
# Gal(b1-4)Glc6S = molecular target: Gal(b1-4)Glc6S
# Outline: as §1
# [16] = molecular target: Gal(b1-4)GlcNAc(a1-6)Gal(b1-4)GlcNAc
# Outline: as §1
# [17] = molecular target: Gal(b1-4)GlcNAc(b1-2)Man(a1-3)Man(b1-4)GlcNAc(b1-4)GlcNAc
# Outline: as §1
# [18] = molecular target: Gal(b1-4)GlcNAc(b1-2)Man(a1-3)[Gal(b1-4)GlcNAc(b1-2)Man(a1-6)]Man(b1-4)GlcNAc(b1-4)GlcNAc
# Outline: as §1
# [19] = molecular target: Gal(b1-4)GlcNAc(b1-2)Man(a1-3)[Man(a1-6)]Man(b1-4)GlcNAc(b1-4)GlcNAc
# Outline: as §1
# [20] = molecular target: Gal(b1-4)GlcNAc(b1-2)Man(a1-6)Man(b1-4)GlcNAc(b1-4)GlcNAc
# Outline: as §1
# [21] = molecular target: Gal(b1-4)GlcNAc(b1-2)Man(a1-6)[GlcNAc(b1-2)Man(a1-3)]Man(b1-4)GlcNAc(b1-4)GlcNAc
# Outline: as §1
# [22] = molecular target: Gal(b1-4)GlcNAc(b1-3)[Gal(b1-4)GlcNAc(b1-6)]Gal(b1-4)GlcNAc
# Outline: as §1
# Gal3S(b1-4)Glc6S = molecular target: Gal3S(b1-4)Glc6S
# Outline: as §1
# Gal6S(b1-3)GlcNAc6S = molecular target: Gal6S(b1-3)GlcNAc6S
# Outline: as §1
# Gal6S(b1-4)Glc6S = molecular target: Gal6S(b1-4)Glc6S
# Outline: as §1
# Gal6S(b1-4)GlcNAc = molecular target: Gal6S(b1-4)GlcNAc
# Outline: as §1
# Gal6S(b1-4)GlcNAc6S = molecular target: Gal6S(b1-4)GlcNAc6S
# Outline: as §1
# GalNAc(b1-6)GalNAc = molecular target: GalNAc(b1-6)GalNAc
# Outline: as §1
# [23] = molecular target: GlcNAc(a1-4)Gal(b1-3)GlcNAc
# Outline: as §1
# [24] = molecular target: GlcNAc(b1-2)[GlcNAc(b1-6)]Man(a1-6)[GlcNAc(b1-2)Man(a1-3)]Man(b1-4)GlcNAc(b1-4)GlcNAc
# Outline: as §1
# GlcNAc(b1-3)Fuc = molecular target: GlcNAc(b1-3)Fuc
# Outline: as §1
# [25] = molecular target: GlcNAc(b1-3)Gal(b1-4)GlcNAc(b1-3)GalNAc
# Outline: as §1
# [26] = molecular target: GlcNAc(b1-3)Gal(b1-4)GlcNAc(b1-3)[GlcNAc(b1-3)Gal(b1-4)GlcNAc(b1-3)]GalNAc
# Outline: as §1
# [27] = molecular target: GlcNAc(b1-3)Gal(b1-4)GlcNAc(b1-6)[Gal(b1-3)]GalNAc
# Outline: as §1
# GlcNAc(b1-4)GlcNAc = molecular target: GlcNAc(b1-4)GlcNAc
# Outline: as §1
# [28] = molecular target: GlcNAc(b1-4)GlcNAc(b1-4)GlcNAc(b1-4)GlcNAc(b1-4)GlcNAc
# Outline: as §1
# Kdn(a2-6)Gal(b1-4)GlcNAc = molecular target: Kdn(a2-6)Gal(b1-4)GlcNAc
# Outline: as §1
# Man(b1-4)GlcNAc = molecular target: Man(b1-4)GlcNAc
# Outline: as §1
# [29] = molecular target: Neu5Ac(a2-3)Gal(b1-3)GlcNAc(b1-2)Man
# Outline: as §1
# [30] = molecular target: Neu5Ac(a2-3)Gal(b1-3)[Fuc(a1-4)]GlcNAc(b1-3)Gal(b1-3)[Fuc(a1-4)]GlcNAc
# Outline: as §1
# [31] = molecular target: Neu5Ac(a2-3)Gal(b1-3)[Neu5Ac(a2-6)]GalNAc
# Outline: as §1
# [32] = molecular target: Neu5Ac(a2-3)Gal(b1-4)GlcNAc
# Outline: as §1
# [33] = molecular target: Neu5Ac(a2-3)Gal(b1-4)GlcNAc(b1-3)Gal(b1-4)GlcNAc(b1-3)Gal(b1-4)GlcNAc(b1-2)Man(a1-3)[Neu5Ac(a2-3)Gal(b1-4)GlcNAc(b1-3)Gal(b1-4)GlcNAc(b1-3)Gal(b1-4)GlcNAc(b1-2)Man(a1-6)]GalNAc
# Outline: as §1
# [34] = molecular target: Neu5Ac(a2-3)Gal(b1-4)[Fuc(a1-3)]GlcNAc(b1-3)Gal(b1-4)GlcNAc
# Outline: as §1
# [35] = molecular target: Neu5Ac(a2-3)Gal(b1-4)[Fuc(a1-3)]GlcNAc(b1-6)[Gal(b1-3)]GalNAc
# Outline: as §1
# [36] = molecular target: Neu5Ac(a2-3)[GalNAc(b1-4)]Gal(b1-4)Glc
# Outline: as §1
# [37] = molecular target: Neu5Ac(a2-6)GalNAc(b1-4)GlcNAc6S
# Outline: as §1
# Neu5Gc(a2-6)GalNAc = molecular target: Neu5Gc(a2-6)GalNAc
# Outline: as §1
binder,measurement,setting,value
B1,glycan array binding signal (z-score),[1],-0.132
same,glycan array binding signal (z-score),[2],4.84
same,glycan array binding signal (z-score),[3],-0.345
same,glycan array binding signal (z-score),Fuc(a1-4)GlcNAc,-0.241
same,glycan array binding signal (z-score),Gal(a1-3)Gal(b1-3)GlcNAc,1.71
same,glycan array binding signal (z-score),[4],3.52
same,glycan array binding signal (z-score),[5],4.44
same,glycan array binding signal (z-score),[6],2.04
same,glycan array binding signal (z-score),[7],-0.179
same,glycan array binding signal (z-score),[8],1.17
same,glycan array binding signal (z-score),Gal(a1-4)Gal(b1-4)Gal,-0.269
same,glycan array binding signal (z-score),Gal(a1-4)Gal(b1-4)GlcNAc,3.53
same,glycan array binding signal (z-score),[9],0.51
same,glycan array binding signal (z-score),[10],1.9
same,glycan array binding signal (z-score),Gal(a1-4)GlcNAc,5.7
same,glycan array binding signal (z-score),Gal(b1-2)Gal,0.125
same,glycan array binding signal (z-score),Gal(b1-3)Gal(b1-4)GlcNAc,3.49
same,glycan array binding signal (z-score),Gal(b1-3)GalNAc,0.135
same,glycan array binding signal (z-score),[11],-0.255
same,glycan array binding signal (z-score),[12],-0.242
same,glycan array binding signal (z-score),[13],-0.34
same,glycan array binding signal (z-score),[14],-0.093
same,glycan array binding signal (z-score),[15],-0.311
same,glycan array binding signal (z-score),Gal(b1-4)Glc6S,3.51
same,glycan array binding signal (z-score),[16],3.61
same,glycan array binding signal (z-score),[17],-0.259
same,glycan array binding signal (z-score),[18],0.425
same,glycan array binding signal (z-score),[19],-0.214
same,glycan array binding signal (z-score),[20],-0.206
same,glycan array binding signal (z-score),[21],-0.119
same,glycan array binding signal (z-score),[22],-0.194
same,glycan array binding signal (z-score),Gal3S(b1-4)Glc6S,-0.255
same,glycan array binding signal (z-score),Gal6S(b1-3)GlcNAc6S,3.83
same,glycan array binding signal (z-score),Gal6S(b1-4)Glc6S,7.51
same,glycan array binding signal (z-score),Gal6S(b1-4)GlcNAc,1.98
same,glycan array binding signal (z-score),Gal6S(b1-4)GlcNAc6S,8.69
same,glycan array binding signal (z-score),GalNAc(b1-6)GalNAc,-0.347
same,glycan array binding signal (z-score),[23],-0.483
same,glycan array binding signal (z-score),[24],-0.332
same,glycan array binding signal (z-score),GlcNAc(b1-3)Fuc,-0.36
same,glycan array binding signal (z-score),[25],-0.307
same,glycan array binding signal (z-score),[26],-0.348
same,glycan array binding signal (z-score),[27],-0.32
same,glycan array binding signal (z-score),GlcNAc(b1-4)GlcNAc,-0.359
same,glycan array binding signal (z-score),[28],-0.032
same,glycan array binding signal (z-score),Kdn(a2-6)Gal(b1-4)GlcNAc,-0.005
same,glycan array binding signal (z-score),Man(b1-4)GlcNAc,-0.301
same,glycan array binding signal (z-score),[29],-0.336
same,glycan array binding signal (z-score),[30],-0.342
same,glycan array binding signal (z-score),[31],-0.335
same,glycan array binding signal (z-score),[32],-0.321
same,glycan array binding signal (z-score),[33],-0.239
same,glycan array binding signal (z-score),[34],-0.251
same,glycan array binding signal (z-score),[35],-0.245
same,glycan array binding signal (z-score),[36],-0.34
same,glycan array binding signal (z-score),[37],-0.36
same,glycan array binding signal (z-score),Neu5Gc(a2-6)GalNAc,-0.309
